Data from PubChem BioAssay (NCI).
Compounds without any hit were thinned out: in the full panel of roughly 79,000, 15% have a hit. Calls of active or inactive are those of the source. Cut-off read from the data, not from the text of the source: active = growth inhibition above about 70%; inactive = the rest.

How the values were obtained:
[1] = NCI Yeast Anticancer Drug Screen. Data for the rad50 strain (AID 155);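 note: 0% = growth of vehicle-only cultures of the same strain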; settings: S. cerevisiae rad50 strain growth inhibition; at 50.0 µM; stronger effect = higher value
In short: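 Yeast carrying a defined DNA repair defect were exposed to test compounds, and growth was compared with vehicle-treated controls to give percent inhibition.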

[2] = NCI Yeast Anticancer Drug Screen. Data for the mec2-1 strain (AID 157); settings: S. cerevisiae mec2-1 strain, at 50.0 µM, stronger effect = higher value
In short: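 Test agents were screened against the mec2-1 yeast strain, with defined DNA repair or cell cycle alteration. Growth was scored as inhibition against vehicle-only controls.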

[3] = NCI Yeast Anticancer Drug Screen. Data for the sgs1 mgt1 strain (AID 161);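 note: 0% = growth of cultures given vehicle only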; settings: S. cerevisiae sgs1 mgt1 strain, at 50.0 µM, stronger effect = higher value
In short: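 Inhibition of yeast growth, normalised to vehicle-treated controls, is reported for a strain bearing genetic alterations in DNA damage repair.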

[4] = NCI Yeast Anticancer Drug Screen. Data for the cln2 rad14 strain (AID 165);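 note: 0% = growth equal to vehicle treated cultures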; settings: S. cerevisiae cln2 rad14 strain, at 50.0 µM, stronger effect = higher value
In short: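 Growth of compound-exposed yeast (cln2 rad14 genotype) measured and expressed as inhibition relative to vehicle.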

[5] = NCI Yeast Anticancer Drug Screen. Data for the bub3 strain (AID 167); settings: S. cerevisiae bub3 mutant strain, at 50.0 µM, stronger effect = higher value
In short: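 Compounds were applied to a genetically altered yeast strain carrying a cell-cycle control defect. Growth inhibition was scored against vehicle-treated controls.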

[6] = NCI Yeast Anticancer Drug Screen. Data for the mlh1 rad18 strain (AID 175); settings: S. cerevisiae mlh1 rad18 strain growth inhibition; at 50.0 µM; stronger effect = higher value
In short: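 In this whole-cell yeast screen, a strain with altered DNA damage repair is challenged with compound, and its growth is measured against matched vehicle-treated controls.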

Measured: growth inhibition

C=C1CCCCCCCCCCC12SCCCS2
inactive: [1] -42.1% | [2] 7.6% | [3] -25.7% | [4] -11.9% | [5] 20% | [6] -26.6%

COc1c(C)c2c(c(Br)c1N)COCO2
inactive: [1] 3.75% | [2] 16.9% | [3] -10.7% | [4] 8.95% | [5] -7.05% | [6] -21.6%

CC1CC[C@@]23CCC4(C)[C@@](C=CC5[C@@]6(C)CCC(=O)C(C)(C)C6CC[C@]54C)(OC2=O)[C@@H]3[C@H]1C (some centres not stated)
inactive: [1] -14.8% | [2] -17.6% | [3] -14.7% | [4] -15.1% | [5] -14.5% | [6] -8.15%

CCn1c2ccc(C(=O)CCCN(C)C)cc2c2cc(C(=O)CCCN(C)C)ccc21
inactive: [1] 5.15% | [2] -33.3% | [3] 8.5% | [4] 4.05% | [5] 14.2% | [6] -21.9%

O=C(Nc1ccc(Cl)cc1Cl)C1C(=O)C(=O)N(c2ccc(Cl)cc2Cl)C1=O (configuration not stated)
inactive: [1] 10.8% | [2] -10.1% | [3] -1.35% | [4] 26% | [5] 0.8% | [6] 14.4%

O=C1c2c(ccc3c2CCCC3)CC12Cc1ccccc1C2
inactive: [1] 8.9% | [2] -4.45% | [3] 9.25% | [4] -2.75% | [5] 4.8% | [6] 4.7%

COC(=O)n1sc(SC)nc1=N
inactive: [1] 3.75% | [2] -3.95% | [3] -8.9% | [4] -14.3% | [5] -17.1% | [6] 3.55%

COCCOC(=O)c1ccccc1Cl
inactive: [1] 23.7% | [2] 15.6% | [3] 16.3% | [4] 8.8% | [5] 7.1% | [6] 22.4%

CCCCCCCCCCCCCCCc1nnc(SC)s1
inactive: [1] -22.6% | [2] -39% | [3] -14.9% | [4] 15.3% | [5] -3.15% | [6] 11.2%

O=C1c2ccccc2C(=O)N1CC1CO1 (configuration not stated)
inactive: [1] 2.85% | [2] 10.3% | [3] 0.5% | [4] -7.7% | [5] 3.4% | [6] 27.3%

COC(=O)C(=O)CC(=O)CCn1ncc(Cl)c(Cl)c1=O
inactive: [1] -14.3% | [2] -25.4% | [3] -1.3% | [4] 6.45% | [5] -13.6% | [6] -17.7%

CCOC(=O)c1c(C)c2c(n1C)CC/C(=C\N1CCN(c3ccccc3)CC1)C2=O
inactive: [1] 0.6% | [2] -1.55% | [3] -19.5% | [4] -14.8% | [5] 2.25% | [6] 18.3%

CCCCSC(N)=O
inactive: [1] -1.5% | [2] 0% | [3] -15.1% | [4] 10.7% | [5] 17.3% | [6] 11.2%

CCOc1ccc(-n2c(O)c(N=Nc3ccccc3OC)c(=O)n(-c3ccc(OC)cc3)c2=S)cc1
inactive: [1] 18.4% | [2] -7.9% | [3] -10.3% | [4] -10.4% | [5] -4.8% | [6] 7.05%

CCc1ccc(C(C)=O)cc1
inactive: [1] 7.05% | [2] 41.5% | [3] 34.8% | [4] 3.5% | [5] -9.7% | [6] 52.6%

CCOC(=O)/C(=C/c1ccc(C(=O)OC)cc1)N(CC)CC
inactive: [1] -26.5% | [2] -20.5% | [3] -12.1% | [4] 12.2% | [5] -20.1% | [6] -25.8%

O=c1[nH]c(=S)c2[nH]c(=O)n(-c3ccccc3)c2[nH]1
inactive: [1] -15.3% | [2] -7.5% | [3] -59.1% | [4] -26.7% | [5] -9.9% | [6] -14.7%

CCc1c(C)[nH]c(C2=NCCC2)c1C
inactive: [1] -10.6% | [2] -9.6% | [3] -17.8% | [4] -1.6% | [5] -13.4% | [6] -25.1%

Cc1ccc(NC(=O)C(c2ccccc2)c2ccccc2)cc1
inactive: [1] 0.15% | [2] 19.4% | [3] 3.8% | [4] -2.55% | [5] 20.2% | [6] 6.75%

Cc1ccc(C)[nH]1
inactive: [1] -2.85% | [2] 7.35% | [3] -8.45% | [4] 53.2% | [5] -4.4% | [6] 18.1%

CC1CCc2ccccc2N1C(=O)c1cccc([N+](=O)[O-])c1C(=O)O (configuration not stated)
inactive: [1] -6.1% | [2] 2.7% | [3] 27.4% | [4] -11.6% | [5] 21.7% | [6] 5.5%

CC(Br)C1=CC(c2ccccc2)(c2ccccc2)c2ccccc21 (configuration not stated)
active: [1] 97% | [2] 98% | [3] 97.9% | [4] 96.8% | [5] 97.3% | [6] 96.7%

OCC1NC(COC2OC(CO)C(O)C(O)C2O)C(O)C(O)C1O (configuration not stated)
inactive: [1] -17.5% | [2] -14.9% | [3] -19% | [4] 17.1% | [5] -0.25% | [6] -6.25%

COc1cc2c(cc1OC)C1Cc3ccc(OC)c(OC)c3C[N+]1([O-])CC2 (configuration not stated)
inactive: [1] -24.9% | [2] -16.8% | [3] -6.95% | [4] 9.6% | [5] -15.6% | [6] -3.2%

COC(=O)c1ccccc1N=CCC(C)CCCC(C)(C)O (configuration not stated)
inactive: [1] -10.4% | [2] 4.4% | [3] 26.4% | [4] -8.4% | [5] 0.1% | [6] -5.05%

N#C/C(=C\c1ccc2c(c1)OCO2)C(=O)N/N=C/c1ccc2c(c1)OCO2
inactive: [1] 4.6% | [2] 17.3% | [3] 5.4% | [4] -13.7% | [5] -0.1% | [6] 2.95%

C(=C/c1ccc2c(c1)OCO2)/c1ccccc1
inactive: [1] -16.1% | [2] 10.3% | [3] 12.2% | [4] -2.85% | [5] 11% | [6] 2.9%

CCOC(=O)c1cc2ccccc2oc1=O
inactive: [1] -15.2% | [2] 0.3% | [3] -8.75% | [4] 16.4% | [5] 9.25% | [6] 3.9%

O=c1cc(NC(c2ccccc2)c2ccccc2)[nH]c(=O)[nH]1
inactive: [1] -5.25% | [2] 22.1% | [3] 8.95% | [4] -10.4% | [5] 19.1% | [6] 27.6%

c1ccc2c(c1)[nH]c1ccccc12
inactive: [1] -30.9% | [2] -15.9% | [3] 1.65% | [4] -3.05% | [5] -5.5% | [6] 7.05%

O=C1NC(N(Cc2ccccc2)Cc2ccccc2)=NC1(c1ccccc1)c1ccccc1
inactive: [1] 16.2% | [2] 2.85% | [3] 23.2% | [4] 7.45% | [5] 5.9% | [6] 20.6%

COc1cc(-c2oc3ccccc3c(=O)c2O)cc(OC)c1OC
inactive: [1] -29.6% | [2] -51.8% | [3] -16.3% | [4] -22.8% | [5] -42% | [6] -14.1%

O=C(c1ccc(F)cc1)c1c[nH]c(=O)[nH]c1=O
inactive: [1] -0.45% | [2] -18.1% | [3] -7.85% | [4] -6.85% | [5] 2.6% | [6] -33.2%

CC(=O)C(C)(O)C(OP(=O)(O)O)c1ccccc1 (configuration not stated)
inactive: [1] 0.65% | [2] -10.5% | [3] 4.6% | [4] -37.4% | [5] -11.1% | [6] 3.55%

CCCCOC(=O)CNC(=O)OC(C)(C)C
inactive: [1] -4.5% | [2] 11.8% | [3] -10.1% | [4] -2.1% | [5] -3.25% | [6] -15.5%

CC(=O)Oc1ccc2c(c1)C(=O)CCCCCC(=O)O2
inactive: [1] 19.2% | [2] 4.2% | [3] 6.85% | [4] -0.25% | [5] -2.4% | [6] -10.8%

C(=C(Sc1ccccc1)Sc1ccccc1)C(Sc1ccccc1)c1ccccc1 (configuration not stated)
inactive: [1] 12.5% | [2] 21.9% | [3] -5.35% | [4] 10.8% | [5] 20.7% | [6] -13.6%
